Pf Dd2 growth = blocks in vitro growth of P. falciparum Dd2; 120,000 compounds, 4.3% hits; P. falciparum Dd2 growth, SYBR Green, 72 h; Potency, µM (titrated, usually from 28.9 µM), most hits filed as inhibitors; active = well fitted inhibition curve with a large enough effect; note: nearly all actives have a fitted effect of over 65% in size
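Readout: SYBR Green fluorescence, 485 nm excitation, 535 nm emission, after ~16 h lysis at 37C. Before that, Dd2-infected red cells (2.5% hematocrit) grew 72 h with compound, 29 uM top final concentration.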
A number is an active result; . = inactive. This is one part of a sample in which hits are shown more often than they occur.

SMILES | Pf Dd2 growth
CC1CCN(C(=O)[C@H]2CCC[C@H]2NC(=O)c2ccncc2)CC1 | .
CCS(=O)(=O)N1CCC(N2C(=O)C3(CCCC3)C2c2ccccc2)CC1 (configuration not stated) | .
O=C(CN1CCN(c2ccc(Cl)cc2)CC1)Nc1ccc(Cl)c(C(F)(F)F)c1 | .
CC(C)c1ccc(NC(=O)O[C@@H]2CO[C@H]3[C@@H]2OC[C@@H]3NC(=S)NC2CCCCC2)cc1 | .
O=C1CCN(S(=O)(=O)c2ccccc2)CCCN(C(=O)Cc2ccccc2)CCN1 | .
CC1CCC2(CC1)OCC(C(=O)NC(C)c1ccccc1)N2C(=O)c1cccc(Cl)c1 (configuration not stated) | .
CN(C)C1CCN(c2nccc(C3(c4ccccc4Cl)CCNCC3)n2)C1 (configuration not stated) | .
CCN(CC)Cc1cnc2c(C(=O)NCCc3cccs3)cnn2c1 | .
COc1ccc(O)c(CN2CCCC(Nc3ccc(F)cc3)C2)c1 (configuration not stated) | 2.8µM
O=S(=O)(c1ccc(Br)cc1)c1nc(-c2cccs2)oc1SCc1ccc(F)cc1 | .
COc1ccc(CN2CCN(c3ncnc4sc5c(c34)CC(C)CC5)CC2)cc1F (configuration not stated) | .
Cc1cccc(C(=O)N2CCC3(CC2)N=C(c2cccc(Br)c2)NO3)c1 | .
COc1cccc(CC(=O)N[C@@H]2C[C@H](COc3cccc(C)n3)[C@@H](O)[C@H]2O)c1 | .
CO[C@@H]1CO[C@H]2[C@@H]1OC[C@@H]2n1nnnc1Sc1ncccn1 | .
CC1(c2ccccc2)N(Cc2ccccc2F)C(=O)OC12CCN(C(=O)CN1CCOCC1)CC2 (configuration not stated) | .
O=C1NCCCCCCN(Cc2ccncc2)[C@@H]2CN(S(=O)(=O)c3cccnc3)CC[C@@H]12 | .
COc1cccc(CNC(=O)c2cnc3sc(N4CCCC4)nn3c2=O)c1OC | .
CC(C)c1ccc(NC(=O)c2ccc(F)c(S(=O)(=O)N3CCN(c4ccccc4F)CC3)c2)cc1 | .
CCOC(=O)c1cccc(NC(=O)N2CCC(CN3CCc4ccccc4C3)CC2)c1 | .
CCC1CCCCN1S(=O)(=O)c1ccc(NC(=O)c2cc(=O)c3c(C)cc(C)cc3o2)cc1 (configuration not stated) | .
Cc1ccc(C)c(Cn2cc(S(=O)(=O)c3ccc(Cl)cc3)c(=O)c3cc(F)ccc32)c1 | .
CN1CCC2(CC1)Cc1ccccc1CN(C(=O)CN)C2 | .
CSc1ccc(-c2ccc3c(c2)C(=O)N2CCN(C(=O)CC(C)(C)C)C[C@@H]2C(=O)N3)cc1 | 5.62µM
Cc1ccc(S(=O)(=O)N2CCCC(Cn3cnc4cccnc43)C2)cc1F (configuration not stated) | .
O=C(NC1CCCC1)c1ccc2c(c1)N(C(=O)c1ccc(F)cc1)CC2 | .
SMILES | Pf Dd2 growth
CN1CCCC(CN(CCc2ccccc2)C(=O)c2cc[n+]([O-])cc2)C1 (configuration not stated) | .
Cc1noc([C@@H](C)NCc2cccc(Cl)c2)c1C(=O)O | .
CCOCC(=O)N1CCC(N2CC(OCC3CC3)C23CCCCC3)CC1 (configuration not stated) | 5µM
COc1ccc(-n2nnc(-c3nc(-c4cccs4)no3)c2N)cc1 | .
COC(=O)c1ccccc1NC(=O)CCc1c(C)nc2cc(-c3ccc(Cl)cc3)nn2c1C | .
CCOC(=O)N1CCc2c(sc(NCc3cc(OC)ccc3OC)c2C(=O)Nc2cc(OC)ccc2OC)C1 | 11.2µM
COc1ccccc1CN[C@H]1[C@H](O)[C@@H](N2CCC(C(N)=O)CC2)[C@@H]2OC[C@H]1O2 | .
CCN(CC)CCNC(=O)c1ccc2c(c1)N(Cc1ccccc1)C(=O)c1ccccc1S2=O (configuration not stated) | .
Cc1cc(C)c(CNC(=O)c2nc(-c3ccccc3)cc3[nH]ccc23)c(=O)[nH]1 | .
CCOc1ccc(N2CC(c3nc4ccccc4n3CCC3CCCCC3)CC2=O)cc1 (configuration not stated) | 11µM
O=S1(=O)NCC2(CCN(Cc3ccncc3)CC2)Oc2ncccc21 | .
COc1ccccc1C(=O)NC1CC(=O)N(Cc2cccc(F)c2)C1 (configuration not stated) | .
CC(C)(C)OC(=O)N1CCC(c2c(C(=O)N3CCC(c4ccccc4)C3)cnn2-c2cccc(Cl)c2)CC1 (configuration not stated) | 3.55µM
O=C(COc1ccccc1)Nc1ccc(-c2nnc3n2CCCC3)cc1 | 10µM
CCn1nccc1C(=O)N1CCCn2ccnc2C1c1ccccc1 (configuration not stated) | .
COc1ccc(Cl)cc1Nc1ncnc2c1c(-c1ccccc1)cn2-c1ccccc1 | .
Cc1cccc(N2CCN(C(=O)c3ccc4c(Cl)c5c(nc4c3)CCCC5)CC2)c1C | 11µM
Cc1cc(CNC(=O)[C@H]2CNC[C@@H](C(=O)N3CCCC3)C2)n(C)n1 | .
COc1ccc(Nc2cc(C(=O)NCCCN(C)C3CCCCC3)c3ccccc3n2)cc1 | 5.6µM
Cc1noc(Cn2c(=O)c3cc4c(cc3n(CC(=O)Nc3ccc(C(C)C)cc3)c2=O)OCO4)n1 | 12.6µM
COc1ccc(-c2onc(C)c2C)cc1S(=O)(=O)N1CCC(C)CC1 | .
COc1ccccc1CN1CCC2(CC1)OC(=O)N(Cc1csc(C)n1)C2(C)c1ccccc1 (configuration not stated) | .
CCn1cc(CNCc2ccc(OCC(O)CN3CCSCC3)c(OC)c2)cn1 (configuration not stated) | .
COc1ccc(-c2cn3c(n2)sc2cc(C(=O)Nc4cc(OC)cc(OC)c4)ccc23)cc1 | .
CCC(=O)N1c2ccccc2CC1C(=O)NCCN1CCN(c2cccc(Cl)c2)CC1 (configuration not stated) | .
SMILES | Pf Dd2 growth
COCCNC(=O)[C@@H](C)C1CC[C@@]2(C)CC[C@H](NC(=O)c3cncnc3)[C@@H](C)[C@@H]2[C@H]1O (some centres not stated) | .
CCc1ccccc1Nc1nn2c(=O)c3ccc(C(=O)NCCCOC(C)C)cc3nc2s1 | 11µM
COc1cc2c(cc1OC)C(C[C@H]1CN(C(=O)c3ccc(C#N)cc3)CC[C@H]1CC(=O)O)=NCC2 | .
Cc1cc(C)c(Cn2c(=O)n(Cc3ccccc3)c(=O)c3c(C)c(C)sc32)c(C)c1 | .
COCC1CN(C(=O)CCCc2ccccc2)CC12CCNCC2 (configuration not stated) | .
O=C(NCc1ccncc1)C1CN(C(=O)c2ccc(F)cc2)CC12CCOCC2 (configuration not stated) | .
NC(=O)CNC(=O)C1=C[C@@H](NC(=O)c2cccc(F)c2)[C@@H](O)[C@H](O)C1 | .
CCCCn1cc(S(=O)(=O)c2ccc(C)c(C)c2)c(=O)c2cc(F)c(N3CCCC(C)C3)cc21 (configuration not stated) | .
Cc1ccc(C)c(Nc2cc(C(=O)NCCCN(C)C3CCCCC3)c3ccccc3n2)c1 | .
OCCNc1ncnc2ccc(-c3cccc(O)c3)cc12 | 8.91µM
COc1cccc(CN2C(=O)OC3(CCN(Cc4ccccc4OC)CC3)C2(C)c2cccnc2)c1 (configuration not stated) | 1.1µM
O=C(CCS(=O)(=O)c1cc(Br)cc2c1N(C(=O)C1CC1)CC2)NCc1ccc(Cl)cc1 | 6.3µM
CC(C)(Oc1nn(CC2CC2)c2ccc(CN3CCCC3)cc12)C(=O)NCC(F)(F)F | 13µM
O=C(O)CCn1ncc2cc(OCC3CCN(C(=O)COc4ccccc4)CC3)ccc21 | .
Cn1c(=O)[nH]c2cc(-c3noc(-c4cccc(Cl)c4)n3)ccc21 | .
